In the library only some 18% were active in any assay of this set; here they are far more common.
VP16 counter: counter-screen for ROR gamma inhibitors: Gal4-VP16 reporter; Drosophila S2 Gal4-VP16 UAS-luciferase, luminescence, 20 h; Potency, µM (highest dose often 53.6 µM), inactives show at the top dose activity, negative = inhibition, hits mostly inhibitors; 310,000 tested, 3.5% active; AID 2546;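 further: Gal4-VP16 expression switched on by copper sulfate through the metallothionein promoter; potency means the concentration at half of the fitted maximal effect; nearly all actives have a fitted effect of over 50% in size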
DT40 TDP1 CPT: DT40-hTDP1 cell growth loss with CPT; chicken DT40 Tdp1-/-;hTDP1 cells + 20 nM CPT, ATP luminescence, 48 h; Potency, µM (titrated, usually from 46.2 µM), for inactives: top-dose activity change, negative = growth inhibition, hits mostly inhibitors; 420,000 tested, 12% active; further: potency means the concentration at half of the fitted maximal effect; nearly all actives have a fitted effect of over 55% in size
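Cell growth measured by CellTiter-Glo luminescence after a minimum 48 h, 37 C compound exposure with 20 nM CPT in Tdp1-knockout DT40 cells stably expressing hTDP1, seeded 400/well; qHTS titration format.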
LDHA block: LDHA (human) enzyme inhibition; activity change, % (values are at about 110 or 230 µM); AID 1347041; purified LDHA, NADH/diaphorase-resazurin fluorescence; active compounds read low; P00338; 480,000 tested, 0.15% active; in the data active means activity change below about -30%; inconclusive means mostly about -25% to -30%;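 further: plate controls were DMSO wells for no effect and wells without enzyme for full effect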
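Enzyme activity of human lactate dehydrogenase 5 (2 nM; 0.06 mM NADH, 0.2 mM pyruvate, 5 min, RT) is measured via a resazurin/diaphorase fluorescence readout of residual NADH.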
IL-1B inflam inh: inflammasome signaling inhibition, IL-1 beta readout; THP-1 LPS/ATP IL-1B secretion, AlphaLISA, 16 h; active compounds read low; activity change, % at 57.5 µM; 360,000 tested, 4.7% active; in the data active means activity change below about -50%; inconclusive means mostly about -30% to -49%
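THP-1 cells pretreated 1 hr with compounds (up to 57.5 uM final), then stimulated with LPS (250 ng/mL final) plus ATP (1.25 mM final); secreted IL-1B measured by AlphaLISA after 16 hr, decreased signal indicating inhibition.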
DT40 TDP1 no CPT: qHTS for Inhibitors of human tyrosyl-DNA phosphodiesterase 1 (TDP1): qHTS in cells in absence of CPT. Potency, µM (highest dose often 46.2 µM), inactives show top-dose activity change, negative = growth inhibition, hits mostly inhibitors. DT40 Tdp1-/- hTDP1 cells, no CPT, ATP luminescence, 48 h. 420,000 tested, 15% active; further: potency means the concentration at half of the fitted maximal effect; nearly all actives have a fitted effect of over 55% in size
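Camptothecin absent (DMSO only). Human TDP1-complemented DT40 knockout cells, 400 cells/well, 37 °C for minimum 48 hr; ATP measured via CellTiter-Glo, 30 min dark incubation, luminescence.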
RORg inh: ROR gamma (mouse) transcription inhibition. P51450. Drosophila S2 Gal4-RORgamma UAS-luciferase reporter, 20 h. Potency, µM (series often up to 53.6 µM), without a hit: at the top dose activity change, negative = inhibition, hits mostly inhibitors. 310,000 tested, 5.4% active; further: potency means the concentration at half of the fitted maximal effect; nearly all actives have a fitted effect of over 60% in size
Target sequence (P51450 whole entry, looked up, the tested form may be a part): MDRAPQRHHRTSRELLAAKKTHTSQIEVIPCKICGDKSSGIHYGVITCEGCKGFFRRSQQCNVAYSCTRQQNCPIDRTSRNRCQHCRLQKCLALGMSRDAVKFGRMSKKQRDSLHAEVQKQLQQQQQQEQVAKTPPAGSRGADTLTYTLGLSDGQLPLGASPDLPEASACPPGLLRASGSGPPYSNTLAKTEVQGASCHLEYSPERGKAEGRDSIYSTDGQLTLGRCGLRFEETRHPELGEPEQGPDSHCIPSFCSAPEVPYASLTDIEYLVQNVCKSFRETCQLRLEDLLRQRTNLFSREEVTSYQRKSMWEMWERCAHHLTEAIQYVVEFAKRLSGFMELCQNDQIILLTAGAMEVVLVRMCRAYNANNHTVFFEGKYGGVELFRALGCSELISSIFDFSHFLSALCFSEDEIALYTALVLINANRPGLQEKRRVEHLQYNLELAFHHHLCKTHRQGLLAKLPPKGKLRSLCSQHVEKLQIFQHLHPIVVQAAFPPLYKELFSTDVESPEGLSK
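Using a luciferase readout, inhibitors were identified by reduced reporter activity in Drosophila cells coexpressing a copper-inducible Gal4–ROR gamma fusion and UAS-driven Photinus luciferase, incubated 20 hr after 700 uM copper sulfate.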
An asterisk follows results filed as active; ? = inconclusive; / = not tested or not shown. Unless noted, the call rests on the fitted dose curve; in most records, active means well fitted curve in the direction sought with a large enough effect; inconclusive means small, poorly fitted or top-dose-only effect, or another doubt; inactive means no such curve, though single readings can be large; an effect the other way counts as inactive or inconclusive. Unless noted, on the % scale 0 is the no-effect control and ±100 the full control effect.

SMILES	VP16 counter	DT40 TDP1 CPT	LDHA block	IL-1B inflam inh	DT40 TDP1 no CPT	RORg inh
COc1cc(NC(=O)c2ccc(COc3ccccc3Br)o2)cc(OC)c1OC	0.0%	?	-2.9	-16.1	23.1µM*	13.0%
O=C(CCC1CCCO1)NCC1CC1 (stereo not drawn)	/	/	3.2	/	/	/
CCN(CC)CCNC(=O)c1ccc(NC(=O)c2ccc(COc3ccccc3)cc2)cc1	-2.4%	23.1µM*	-11.6	-19.6	-4.7%	21.7%
S=C(NCc1ccc(Cl)cc1)Nc1ccc(Nc2ccccc2)cc1	/	/	0.1	/	/	/
O=C(c1[nH]c(C(F)(F)F)nc1-c1ccccc1)N1CCN(c2ncccn2)CC1	/	29.1µM*	-1.7	-0.7	?	/
O=C(COc1ccccc1)NCc1ccc2c(c1)CCN2C(=O)c1ccccc1	/	11.6µM*	-3.5	/	6.51µM*	/
COC(=O)Nc1ccc(CNC(=O)c2cccc(C)c2)cc1	/	/	-20.7	/	/	/
CC(C)Oc1cc(F)ccc1-c1cc(C(=O)Nc2ccccc2)[nH]n1	/	?	-2.2	-3.0	23.1µM*	/
Nc1ccc(/C=C/c2ccnc3ccccc23)cc1[N+](=O)[O-]	/	10µM*	1.2	/	5.01µM*	/
Cc1ccc(NS(=O)(=O)c2ccc3c(c2)-c2oncc2CO3)cc1C	/	/	-5.4	/	/	/
COc1cccc(CNC(=O)CNC(=S)N(Cc2ccccc2)Cc2ccccc2F)c1	0.2%	?	-6.0	?	?	28.3%
O=[N+]([O-])c1ccc(/C=C/c2ccnc3ccccc23)c([N+](=O)[O-])c1	/	35.5µM*	7.9	/	20µM*	/
Cc1nc(NCC(C)C)sc1C(=O)NCc1ccncc1	/	/	-15.2	/	/	/
O=C(Nc1cccc(Cl)c1F)C1CC(=O)N(C2CCCC2)C1 (stereo not drawn)	/	/	4.5	/	/	/
N#CCCSc1sc(=S)sc1SCc1c(F)c(F)c(F)c(F)c1F	/	/	2.7	/	/	/
Cc1cc(C)cc(NC(=O)c2nc3ccccc3nc2N2CCN(C)CC2)c1	/	/	5.5	/	/	/
CCOC(=O)C(O)(c1ccc(N(C)C(C)=O)cc1)C(F)(F)F (stereo not drawn)	/	/	3.1	/	/	/
COc1cc(OC)cc(C(=O)NC(=S)NNC(=O)c2cnccn2)c1	?	5.8µM*	-2.2	37.4	5.17µM*	?
CCNc1nc(=S)nc(NCc2ccccc2)[nH]1	7.08µM*	/	/	/	/	3.16µM*
Cc1oc(-c2ccccc2)nc1C(=O)Nc1ccc(F)cc1	/	/	28.2	/	/	/
O=C(Nc1nccs1)c1ccc(-c2ccc(F)c(Cl)c2)o1	?	?	-4.4	-18.4	?	7.94µM*
O=C(N/N=C/C=C\c1cccc([N+](=O)[O-])c1)c1cccnc1	?	?	0.2	-7.5	?	6.31µM*
CCOC(=O)c1ccc(NC(=O)c2c(N)n(Cc3ccccc3)c(=O)[nH]c2=O)cc1	/	16.4µM*	-5.9	36.3	-101.0%	/
CC(C)N1CCc2c(sc(NC(=O)C3CCCCC3)c2-c2nc3ccccc3s2)C1	/	/	27.0	/	/	/
Cc1cccc(NC(=S)N2CCN(c3ccccc3)CC2)c1	?	3.3%	-7.4	-16.3	-11.9%	10µM*
SMILES	VP16 counter	DT40 TDP1 CPT	LDHA block	IL-1B inflam inh	DT40 TDP1 no CPT	RORg inh
CCN(C(=O)c1nn(C)c2c1CSc1ccccc1-2)c1cccc(C)c1	/	11.6µM*	1.6	/	20.6µM*	/
COc1ccc(-c2nnc(SCC(=O)NC(=O)NCc3ccco3)o2)cc1	?	-3.7%	-3.1	54.8	-22.1%	7.94µM*
CCOC(=O)c1cc(-c2ccccc2)n(CC(=O)Nc2ccc(OC)c(OC)c2)c1C	-12.2%	?	-12.6	26.6	?	-16.4%
O=C(Nc1ccc(CN2CCOCC2)cc1)c1cc2ccccc2o1	?	?	-2.2	-10.9	?	11.2µM*
COC(=O)[C@@]1(Cc2ccccc2)[C@H]2C(=O)N(Cc3ccccc3)C(=O)[C@H]2[C@H]2CN=C(SCC3CC3)N21	/	?	-1.3	41.2	23.1µM*	/
Cc1[nH]c2ccccc2c1SCc1ccccc1	-7.6%	?	0.0	1.5	?	26.8%
Cc1ccc(C(=O)c2c3ccc([N+](=O)[O-])cc3[n+]([O-])n2CCCC(N)=O)cc1	/	5.8µM*	5.8	-7.2	?	/
CCC(=O)Nc1cc(C)c(O)c(-c2nc3ccccc3o2)c1	/	/	-0.1	/	/	/
COc1ccccc1-c1noc(CSc2nc3ccccc3o2)n1	/	/	0.3	/	/	/
Cc1csc(=O)n1CC(=O)OCC(=O)c1c(N)n(C)c(=O)n(C)c1=O	/	-24.1%	-1.2	-0.3	?	/
CC(C)CC(NC(=O)CCl)c1ccccc1 (stereo not drawn)	-7.4%	-27.3%	-10.9	-6.0	?	-18.7%
Cc1ccccc1NC(=O)C(C#N)=C1CCC(C(C)(C)C)CC1 (stereo not drawn)	/	/	-2.9	/	/	/
CCN(Cc1ccccc1)C(c1cccc(C#N)c1)c1nnnn1C(C)(C)C (stereo not drawn)	?	?	-0.6	0.9	23.1µM*	?
COc1nc(SCC(=O)Nc2ccccc2Cl)nc(N(C)C)n1	-14.1%	?	-2.0	13.2	-20.2%	24.5%
CNC[C@H](CC1CCCCC1)NC[C@H](Cc1ccccc1)NCCC12CC3CC(CC(C3)C1)C2	?	7.31µM*	2.1	-99.9*	13µM*	20µM*
N#CC1=C(N)OC2=C(C(=O)CCC2)C1c1ccc(-c2ccccc2)o1 (stereo not drawn)	/	/	45.9	/	/	/
CCc1cccc2sc(N(CCCN3CCOCC3)C(=O)CS(=O)(=O)c3ccccc3)nc12	/	?	-3.2	-14.2	?	/
CCOc1ccc(CC(=O)NCc2ccc3c(c2)CCN3C(=O)c2ccccc2)cc1OCC	/	16.4µM*	-0.8	/	?	/
CCOc1ccc(C(=O)Nc2cccc(C)n2)cc1	?	?	-6.5	-5.5	?	8.91µM*
C=CCNc1nc(C(=O)OCc2ccc(F)cc2)cs1	/	/	-0.5	/	/	/
COc1ccc(CCNC(=O)/C(=N/O)c2ccccc2)cc1OC	/	/	0.4	/	/	/
